# Results filed as inconclusive are left out. The source made the active and inactive calls. How the source made its calls: active means hit-call score of the fitted dose curve at least 0.9, where 1 is the maximum; inconclusive means response in the unintended direction; inactive means score below 0.9.
# Experiments:
# [1] = target: human Matrix Metalloproteinase-9 (MMP9), MMP9 (gene 4318) (UniProt P14780); assay: NVS_ENZ_hMMP9: NovaScreen (NVS) Enzymatic Assay for human Matrix Metalloproteinase-9 (MMP9) (AID 2283190);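 further: cell-free recombinant MMP9 protease activity read by fluorescent substrate signal; active means inhibition seen as loss of fluorescence signal versus DMSO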
# human Matrix Metalloproteinase-9 (MMP9), MMP9 (gene 4318), sequence (P14780 whole entry, looked up): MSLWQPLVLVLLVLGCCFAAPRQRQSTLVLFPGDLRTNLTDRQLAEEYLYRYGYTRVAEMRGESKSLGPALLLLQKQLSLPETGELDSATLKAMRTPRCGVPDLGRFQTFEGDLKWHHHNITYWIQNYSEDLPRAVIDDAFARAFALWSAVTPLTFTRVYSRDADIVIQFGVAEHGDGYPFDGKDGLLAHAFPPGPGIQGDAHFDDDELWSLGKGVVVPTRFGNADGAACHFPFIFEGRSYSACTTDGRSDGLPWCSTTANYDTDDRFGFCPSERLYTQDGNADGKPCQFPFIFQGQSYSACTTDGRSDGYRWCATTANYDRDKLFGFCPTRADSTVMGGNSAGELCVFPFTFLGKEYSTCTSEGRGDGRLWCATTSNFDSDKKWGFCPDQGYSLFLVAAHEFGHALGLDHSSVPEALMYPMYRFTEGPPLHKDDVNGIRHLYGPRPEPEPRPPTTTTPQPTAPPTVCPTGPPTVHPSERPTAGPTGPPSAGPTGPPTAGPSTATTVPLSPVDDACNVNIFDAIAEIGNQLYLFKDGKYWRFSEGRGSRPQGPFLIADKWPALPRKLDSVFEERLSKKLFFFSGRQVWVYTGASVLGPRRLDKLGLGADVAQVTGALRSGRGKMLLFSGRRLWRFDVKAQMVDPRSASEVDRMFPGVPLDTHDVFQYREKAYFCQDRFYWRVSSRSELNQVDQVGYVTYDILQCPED
# In short: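 Cell-free fluorescence-intensity enzyme activity assay using extracted protein, read 1 h after dosing. Loss of signal versus DMSO baseline indicates inhibition; primary screen in duplicate at 25 uM, actives followed up in concentration series.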
# [2] = target: human Phosphodiesterase 4A1 (PDE4A1), PDE4A (gene 5141) (UniProt P27815); assay: NVS_ENZ_hPDE4A1: NovaScreen (NVS) Enzymatic Assay for human Phosphodiesterase 4A1 (PDE4A1) (AID 2283191)
# human Phosphodiesterase 4A1 (PDE4A1), PDE4A (gene 5141), sequence (P27815 whole entry, looked up): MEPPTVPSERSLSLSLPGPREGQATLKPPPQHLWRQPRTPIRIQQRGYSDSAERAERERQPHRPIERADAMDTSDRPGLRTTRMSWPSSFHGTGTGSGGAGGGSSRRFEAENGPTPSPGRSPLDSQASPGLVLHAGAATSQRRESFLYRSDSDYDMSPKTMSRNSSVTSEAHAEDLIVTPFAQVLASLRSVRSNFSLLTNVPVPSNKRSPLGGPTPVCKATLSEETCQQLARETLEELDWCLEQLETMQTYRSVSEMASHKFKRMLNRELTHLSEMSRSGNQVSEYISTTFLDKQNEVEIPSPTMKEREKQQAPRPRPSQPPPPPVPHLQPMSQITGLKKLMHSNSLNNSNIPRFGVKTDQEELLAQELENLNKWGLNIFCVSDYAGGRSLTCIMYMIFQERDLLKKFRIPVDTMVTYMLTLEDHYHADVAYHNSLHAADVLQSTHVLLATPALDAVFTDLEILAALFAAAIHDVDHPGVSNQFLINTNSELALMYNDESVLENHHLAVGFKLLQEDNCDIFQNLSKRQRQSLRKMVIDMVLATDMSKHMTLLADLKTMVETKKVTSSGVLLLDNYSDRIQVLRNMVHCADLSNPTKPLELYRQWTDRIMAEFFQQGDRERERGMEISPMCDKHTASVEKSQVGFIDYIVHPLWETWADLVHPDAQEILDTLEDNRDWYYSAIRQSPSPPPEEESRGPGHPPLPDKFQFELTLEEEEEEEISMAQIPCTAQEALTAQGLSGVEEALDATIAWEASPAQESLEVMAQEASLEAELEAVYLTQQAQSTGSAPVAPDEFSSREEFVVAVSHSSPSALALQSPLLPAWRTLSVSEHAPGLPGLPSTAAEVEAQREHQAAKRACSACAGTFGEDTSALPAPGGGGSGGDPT
# In short: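 Fluorescent substrate turnover by recombinant PDE4A1 read after 1 h by mobility-shift separation. Primary duplicate screen at 25 uM; hits retested in concentration series with a 50 uM maximum, relative to DMSO.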
# [3] = target: cAMP-dependent protein kinase catalytic subunit alpha (Homo sapiens) (UniProt P17612); assay: NVS_ENZ_hPKA: NovaScreen (NVS) Enzymatic Assay for human Protein Kinase A (PKA) (AID 2283192)
# In short: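 Cell-free kinase activity read by fluorescence after mobility-shift separation of substrate and product, 1 h post-dosing. Single-concentration duplicate screen (25 uM) preceded singleton concentration series (top 50 uM); loss of signal versus DMSO.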
# [4] = target: human Phosphodiesterase 5 (PDE5), PDE5A (gene 8654) (UniProt O76074); assay: NVS_ENZ_hPDE5: NovaScreen (NVS) Enzymatic Assay for human Phosphodiesterase 5 (PDE5) (AID 2283194)
# In short: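 Screening began in duplicate at 25 uM, with actives taken into concentration-response. Enzyme activity of recombinant PDE5 toward its substrate was measured at 1 h by fluorescence mobility-shift detection, relative to DMSO controls.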
# [5] = target: human Phosphodiesterase 10 (PDE10), PDE10A (gene 10846) (UniProt Q9Y233); assay: NVS_ENZ_hPDE10: NovaScreen (NVS) Enzymatic Assay for human Phosphodiesterase 10 (PDE10) (AID 2283195)
# human Phosphodiesterase 10 (PDE10), PDE10A (gene 10846), sequence (Q9Y233 whole entry, looked up): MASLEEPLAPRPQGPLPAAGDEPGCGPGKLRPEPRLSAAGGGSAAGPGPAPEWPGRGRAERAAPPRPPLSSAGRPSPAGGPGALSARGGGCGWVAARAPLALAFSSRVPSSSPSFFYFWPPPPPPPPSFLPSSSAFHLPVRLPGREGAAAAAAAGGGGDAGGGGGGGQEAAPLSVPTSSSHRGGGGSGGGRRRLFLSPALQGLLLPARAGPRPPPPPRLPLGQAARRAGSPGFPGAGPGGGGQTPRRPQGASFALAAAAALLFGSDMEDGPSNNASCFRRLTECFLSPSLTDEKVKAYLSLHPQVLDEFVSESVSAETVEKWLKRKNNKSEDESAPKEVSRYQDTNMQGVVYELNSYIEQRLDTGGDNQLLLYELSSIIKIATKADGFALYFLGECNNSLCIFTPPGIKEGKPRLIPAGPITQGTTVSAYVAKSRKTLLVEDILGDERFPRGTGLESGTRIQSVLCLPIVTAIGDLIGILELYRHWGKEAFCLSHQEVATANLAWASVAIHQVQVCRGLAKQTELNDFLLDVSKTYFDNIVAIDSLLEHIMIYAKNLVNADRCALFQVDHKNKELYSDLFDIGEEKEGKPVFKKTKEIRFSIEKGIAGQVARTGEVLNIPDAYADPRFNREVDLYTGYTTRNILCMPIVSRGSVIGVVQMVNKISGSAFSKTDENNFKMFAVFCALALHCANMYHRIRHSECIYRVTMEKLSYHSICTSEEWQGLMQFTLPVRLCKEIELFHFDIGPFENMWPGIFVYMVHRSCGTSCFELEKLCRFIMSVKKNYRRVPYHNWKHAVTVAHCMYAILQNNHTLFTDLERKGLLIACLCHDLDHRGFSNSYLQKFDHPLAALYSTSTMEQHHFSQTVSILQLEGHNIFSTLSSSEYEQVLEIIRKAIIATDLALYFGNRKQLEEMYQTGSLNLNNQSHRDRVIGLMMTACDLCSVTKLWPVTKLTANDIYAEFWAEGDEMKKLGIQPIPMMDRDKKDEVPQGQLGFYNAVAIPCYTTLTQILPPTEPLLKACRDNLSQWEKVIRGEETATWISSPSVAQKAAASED
# In short: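 Readout is fluorescence intensity following electrophoretic mobility-shift separation, 1 h after dosing of isolated PDE10A protein. Hits meeting a preset threshold at 25 uM went to concentration series (max 50 uM), analysed relative to DMSO.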
# [6] = target: human Phosphoinositide 3-kinase alpha (PI3Ka), PIK3CA (gene 5290) (UniProt P42336); assay: NVS_ENZ_hPI3Ka: NovaScreen (NVS) Enzymatic Assay for human Phosphoinositide 3-kinase alpha (PI3Ka) (AID 2283196)
# human Phosphoinositide 3-kinase alpha (PI3Ka), PIK3CA (gene 5290), sequence (P42336 whole entry, looked up): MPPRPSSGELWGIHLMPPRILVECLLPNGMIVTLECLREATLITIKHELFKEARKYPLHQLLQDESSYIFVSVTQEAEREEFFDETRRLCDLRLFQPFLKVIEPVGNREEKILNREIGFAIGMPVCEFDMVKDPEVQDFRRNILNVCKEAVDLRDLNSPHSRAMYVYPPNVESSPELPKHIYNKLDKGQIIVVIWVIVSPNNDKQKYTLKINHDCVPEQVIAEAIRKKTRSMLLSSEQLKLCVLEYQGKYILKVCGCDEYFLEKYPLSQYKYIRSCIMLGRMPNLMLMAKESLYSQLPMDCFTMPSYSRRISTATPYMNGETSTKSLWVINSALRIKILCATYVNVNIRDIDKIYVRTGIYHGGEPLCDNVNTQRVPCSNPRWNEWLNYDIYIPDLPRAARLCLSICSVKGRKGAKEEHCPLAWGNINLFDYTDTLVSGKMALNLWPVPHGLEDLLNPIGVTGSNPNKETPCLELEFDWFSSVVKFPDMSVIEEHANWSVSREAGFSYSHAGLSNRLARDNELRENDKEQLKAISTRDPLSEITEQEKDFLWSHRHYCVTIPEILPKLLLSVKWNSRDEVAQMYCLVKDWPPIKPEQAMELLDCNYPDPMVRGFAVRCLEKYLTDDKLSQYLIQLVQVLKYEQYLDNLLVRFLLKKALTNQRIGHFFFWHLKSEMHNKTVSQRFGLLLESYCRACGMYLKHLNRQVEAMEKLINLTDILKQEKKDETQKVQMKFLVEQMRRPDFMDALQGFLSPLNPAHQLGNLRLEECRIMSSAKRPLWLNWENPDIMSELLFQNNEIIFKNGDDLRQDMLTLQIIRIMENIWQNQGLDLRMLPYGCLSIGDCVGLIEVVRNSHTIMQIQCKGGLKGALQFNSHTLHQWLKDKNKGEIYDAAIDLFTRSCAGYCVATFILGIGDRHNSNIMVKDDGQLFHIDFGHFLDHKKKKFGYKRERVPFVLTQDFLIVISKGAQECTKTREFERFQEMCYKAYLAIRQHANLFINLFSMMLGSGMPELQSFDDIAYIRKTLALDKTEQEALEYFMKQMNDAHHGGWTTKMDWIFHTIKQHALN
# In short: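 Enzyme activity as fluorescence after mobility-shift separation of substrate and product, 1 h reaction, recombinant human PI3Kα; concentration-response to 50 uM max for chemicals passing a 25 uM duplicate screen.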
# [7] = target: Tyrosine-protein phosphatase non-receptor type 11 (Homo sapiens) (UniProt Q06124); assay: NVS_ENZ_hPTPN11: NovaScreen (NVS) Enzymatic Assay for human Protein Tyrosine Phosphatase Non-receptor Type 11 (PTPN11) (AID 2283202)
# In short: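 Compounds first tested in duplicate at 25 uM; those reaching ~30% inhibition rerun in singleton concentration-response, top 50 uM. Phosphatase activity measured after 0.5 h by fluorescence with mobility-shift separation, relative to DMSO.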
# [8] = target: Tyrosine-protein phosphatase non-receptor type 12 (Homo sapiens) (UniProt Q05209); assay: NVS_ENZ_hPTPN12: NovaScreen (NVS) Enzymatic Assay for human Protein Tyrosine Phosphatase Non-receptor Type 12 (PTPN12) (AID 2283204)
# Tyrosine-protein phosphatase non-receptor type 12 (Homo sapiens), sequence (Q05209 whole entry, looked up): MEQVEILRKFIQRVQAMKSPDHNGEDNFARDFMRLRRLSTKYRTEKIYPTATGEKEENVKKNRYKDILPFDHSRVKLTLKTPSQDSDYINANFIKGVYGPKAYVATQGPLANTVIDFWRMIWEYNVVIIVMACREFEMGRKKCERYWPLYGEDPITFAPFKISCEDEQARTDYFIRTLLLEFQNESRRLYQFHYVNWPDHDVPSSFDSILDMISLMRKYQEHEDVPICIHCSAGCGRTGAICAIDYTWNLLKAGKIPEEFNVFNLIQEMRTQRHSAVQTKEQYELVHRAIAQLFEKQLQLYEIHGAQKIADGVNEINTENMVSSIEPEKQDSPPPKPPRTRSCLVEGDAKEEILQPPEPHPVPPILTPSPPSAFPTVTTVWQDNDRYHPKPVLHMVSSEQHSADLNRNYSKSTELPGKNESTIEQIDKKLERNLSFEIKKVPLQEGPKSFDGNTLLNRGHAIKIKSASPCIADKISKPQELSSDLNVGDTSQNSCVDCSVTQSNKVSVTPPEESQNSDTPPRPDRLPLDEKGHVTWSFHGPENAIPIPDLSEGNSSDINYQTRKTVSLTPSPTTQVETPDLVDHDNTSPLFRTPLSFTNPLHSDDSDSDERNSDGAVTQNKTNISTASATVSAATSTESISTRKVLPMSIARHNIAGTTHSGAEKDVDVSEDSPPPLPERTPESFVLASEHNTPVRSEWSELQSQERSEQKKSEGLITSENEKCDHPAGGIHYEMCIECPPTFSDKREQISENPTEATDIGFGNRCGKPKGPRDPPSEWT
# In short: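 Single-concentration duplicates (25 uM) preceded singleton concentration-response up to 50 uM for chemicals passing threshold. Cell-free recombinant PTPN12 activity was read 1.33 h after dosing via fluorescence after mobility-shift separation; loss of signal versus DMSO.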
# [9] = target: Tyrosine-protein phosphatase non-receptor type 13 (Homo sapiens) (UniProt Q12923); assay: NVS_ENZ_hPTPN13: NovaScreen (NVS) Enzymatic Assay for human Protein Tyrosine Phosphatase Non-receptor Type 13 (PTPN13) (AID 2283205)
# In short: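 Screened first at a single 25 uM in duplicate; compounds passing the threshold (e.g. 30% inhibition) were rerun in concentration series, top 50 uM. Recombinant enzyme, fluorescent substrate, mobility-shift separation, 0.5 h read. Data fitted as inhibition relative to DMSO.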
# [10] = target: Tyrosine-protein phosphatase non-receptor type 14 (Homo sapiens) (UniProt Q15678); assay: NVS_ENZ_hPTPN14: NovaScreen (NVS) Enzymatic Assay for human Protein Tyrosine Phosphatase Non-receptor Type 14 (PTPN14) (AID 2283206)
# In short: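 Fluorescent substrate turnover by recombinant human PTPN14 was measured 0.5 h after compound addition, with substrate and product separated by mobility shift. Single-point screening at 25 uM, then concentration-response up to 50 uM for chemicals meeting threshold (e.g., 30% inhibition).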
# [11] = target: human Protein Tyrosine Phosphatase Non-receptor Type 4 (PTPN4), PTPN4 (gene 5775) (UniProt P29074); assay: NVS_ENZ_hPTPN4: NovaScreen (NVS) Enzymatic Assay for human Protein Tyrosine Phosphatase Non-receptor Type 4 (PTPN4) (AID 2283208)
# In short: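 Screened in duplicate at 25 uM, with hits then titrated to a top concentration of 50 uM. Recombinant Sf9-derived PTPN4 turnover was read by fluorescence with electrophoretic separation, 1.33 h after compound addition. DMSO served as baseline.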
# [12] = target: human Protein Tyrosine Phosphatase Non-receptor Type 9 (PTPN9), PTPN9 (gene 5780) (UniProt P43378); assay: NVS_ENZ_hPTPN9: NovaScreen (NVS) Enzymatic Assay for human Protein Tyrosine Phosphatase Non-receptor Type 9 (PTPN9) (AID 2283209)
# In short: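 Sf9-expressed enzyme in a cell-free assay, fluorescence read 1.33 h after dosing with mobility-shift separation of substrate and product. Tested at 25 uM in duplicate, then up to 50 uM; signal loss versus DMSO.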
# [13] = target: human Protein Tyrosine Phosphatase Receptor Type F (PTPRF), PTPRF (gene 5792) (UniProt P10586); assay: NVS_ENZ_hPTPRF: NovaScreen (NVS) Enzymatic Assay for human Protein Tyrosine Phosphatase Receptor Type F (PTPRF) (AID 2283213)
# In short: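 Cell-free fluorescence enzyme assay with recombinant protein and substrate; product separated by electrophoretic mobility shift. Read 1 h after dosing, single 25 uM duplicate screen, then concentration-response up to 50 uM; loss of signal vs DMSO.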
# [14] = target: human Protein Tyrosine Phosphatase Receptor Type M (PTPRM), PTPRM (gene 5797) (UniProt P28827); assay: NVS_ENZ_hPTPRM: NovaScreen (NVS) Enzymatic Assay for human Protein Tyrosine Phosphatase Receptor Type M (PTPRM) (AID 2283215)
# In short: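 Read-out is fluorescence after electrophoretic separation of substrate and product, taken 1.33 h post-dosing with recombinant enzyme. Compounds screened at 25 uM in duplicate, then concentration series for actives; activity as signal loss relative to DMSO.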
# [15] = target: human Protein Phosphatase, Mg2+/Mn2+ Dependent 1A (PPM1A), PPM1A (gene 5494) (UniProt P35813); assay: NVS_ENZ_hPPM1A: NovaScreen (NVS) Enzymatic Assay for human Protein Phosphatase, Mg2+/Mn2+ Dependent 1A (PPM1A) (AID 2283198)
# human Protein Phosphatase, Mg2+/Mn2+ Dependent 1A (PPM1A), PPM1A (gene 5494), sequence (P35813 whole entry, looked up): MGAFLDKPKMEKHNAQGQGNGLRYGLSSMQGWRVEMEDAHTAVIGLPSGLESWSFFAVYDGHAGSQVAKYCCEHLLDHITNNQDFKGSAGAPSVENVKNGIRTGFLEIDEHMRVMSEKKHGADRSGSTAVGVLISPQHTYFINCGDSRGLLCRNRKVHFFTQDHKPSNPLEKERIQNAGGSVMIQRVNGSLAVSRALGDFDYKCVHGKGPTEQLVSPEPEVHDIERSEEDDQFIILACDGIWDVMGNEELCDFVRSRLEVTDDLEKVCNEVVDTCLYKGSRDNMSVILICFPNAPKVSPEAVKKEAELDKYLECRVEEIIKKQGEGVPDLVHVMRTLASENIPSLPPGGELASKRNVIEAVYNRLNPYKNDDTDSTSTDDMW
# In short: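 Primary screen in duplicate at 25 uM, with actives then titrated to a maximum of 50 uM. Recombinant PPM1A dephosphorylation of fluorescent substrate measured at 1 h, with substrate and product separated by mobility shift; inhibition fitted against DMSO.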
# [16] = target: human Rho Associated Coiled-coil Containing Protein Kinase 1 (ROCK1), ROCK1 (gene 6093) (UniProt Q13464); assay: NVS_ENZ_hROCK1: NovaScreen (NVS) Enzymatic Assay for human Rho Associated Coiled-coil Containing Protein Kinase 1 (ROCK1) (AID 2283214)
# In short: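 Compounds first run in duplicate at 25 uM against recombinant human ROCK1, then followed in concentration series. Kinase activity was read 1 h post-dosing by fluorescence with mobility-shift separation, as signal loss relative to DMSO.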
# [17] = target: human Protein Tyrosine Phosphatase Non-receptor Type 1 (PTPN1), PTPN1 (gene 5770) (UniProt P18031); assay: NVS_ENZ_hPTPN1: NovaScreen (NVS) Enzymatic Assay for human Protein Tyrosine Phosphatase Non-receptor Type 1 (PTPN1) (AID 2283201)
# In short: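 Chemicals were first tested in duplicate at 25 uM, and those passing threshold went on to singleton concentration series topping at 50 uM. Recombinant enzyme, specific substrate, product separated by mobility shift, fluorescence read at 1.33 h; activity loss relative to DMSO.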
# [18] = target: human Protein Tyrosine Phosphatase Receptor Type B (PTPRB), PTPRB (gene 5787) (UniProt P23467); assay: NVS_ENZ_hPTPRB: NovaScreen (NVS) Enzymatic Assay for human Protein Tyrosine Phosphatase Receptor Type B (PTPRB) (AID 2283211)
# In short: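 Recombinant human PTPRB with a fluorescent substrate, product separated by electrophoretic mobility shift; read 1 h after dosing. Primary screen in duplicate at 25 uM; actives then retested in concentration series; loss of signal versus DMSO.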
# [19] = target: human Protein Tyrosine Phosphatase Non-receptor Type 6 (PTPN6), PTPN6 (gene 5777) (UniProt P29350); assay: NVS_ENZ_hPTPN6: NovaScreen (NVS) Enzymatic Assay for human Protein Tyrosine Phosphatase Non-receptor Type 6 (PTPN6) (AID 2283210)
# In short: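 Recombinant human PTPN6 from SF9 cells, enzyme activity followed by fluorescence after mobility-shift separation of substrate and product at 1.33 h. Chemicals first tested at a single 25 uM in duplicate, then confirmed across concentration series; loss of signal relative to DMSO.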
compound,measurement,setting,value
O=C(O)c1cc(N=Nc2ccc(S(=O)(=O)Nc3ccccn3)cc2)ccc1O,AC50,[1],7.16 µM (active)
same,outcome,[2],inactive
same,outcome,[3],inactive
same,outcome,[4],inactive
same,AC50,[5],5.28 µM (active)
same,outcome,[6],inactive
same,outcome,[7],inactive
same,outcome,[8],inactive
same,outcome,[9],inactive
same,outcome,[10],inactive
same,outcome,[11],inactive
same,outcome,[12],inactive
same,outcome,[13],inactive
same,outcome,[14],inactive
O=C(O)CCN(C1(C(=O)NO)CCCC1)S(=O)(=O)c1ccc(Oc2ccc(F)cc2)cc1,AC50,[1],0.00365 µM (active)
same,outcome,[15],inactive
same,outcome,[16],inactive
Cn1c(=O)c2c(ncn2C)n(C)c1=O,AC50,[2],25 µM (active)
same,outcome,[4],inactive
same,AC50,[5],25 µM (active)
CCCCC(CC)COC(=O)c1ccc(C(=O)OCC(CC)CCCC)cc1 (stereo unspecified),outcome,[1],inactive
same,outcome,[12],inactive
CNS(=O)(=O)c1cc(C(=O)N2CCC(CCN3C4CCC3CC(n3c(C)nc5ccccc53)C4)(c3cccc(F)c3)CC2)c(Cl)cc1F (stereo unspecified),AC50,[1],8.37 µM (active)
same,outcome,[2],inactive
same,outcome,[9],inactive
CC(C)c1cccc(C(C)C)c1N1C(=O)c2ccc(O)cc2C1=O,AC50,[6],0.533 µM (active)
same,outcome,[17],inactive
same,outcome,[8],inactive
same,outcome,[10],inactive
same,outcome,[18],inactive
CCN(C(=O)c1cc(C)cc(OC[C@H](C)Nc2ccncc2)c1)C(C)C,outcome,[15],inactive
Cc1[nH]cnc1C[C@H]1CCc2c(C)c3ccccc3n2C1=O,outcome,[8],inactive
O=C1CCCCCN1,outcome,[19],inactive
Nc1ccc(Nc2ccccc2)cc1,AC50,[14],15.8 µM (active)
CC(=O)c1ccc2c(c1)[C@H](NC(=O)c1ccc(F)cc1)[C@@H](O)C(C)(C)O2,outcome,[3],inactive
same,outcome,[4],inactive

# — PubChem BioAssay (EPA / NIEHS)
